16 molecules from PubChem BioAssay can be followed below.

The nature of the experiment: inhibitors of PAF-induced NFkB signaling in CF airway cells, dose response, cell-based, uHTS hits, panel, cytotoxicity readout (AID 624344). To be noted: CF bronchial epithelial cells, PAF-induced NFkB reporter inhibition, with PAF, run 1; at 79 µM (top of the series) unless noted.
Regarding `COc1cc(NC(=O)Cn2ncc(Cl)c(Cl)c2=O)c(C)cc1[N+](=O)[O-]`, the inhibition came out at 97.1%.

For the molecule `Cc1cc(C)c(O)c(CN(C)Cc2cc(Cl)cc(Cl)c2O)c1`, the inhibition was 109%.

As for `C=C1C(=O)O[C@@H]2[C@H]3O[C@]3(C)CC/C=C(\C)CC[C@@H]12`, the inhibition was determined as 101%.

Consider `CCCCN(c1ccccc1)c1ncnc(N)c1[N+](=O)[O-]`, for which the inhibition came out at 97.4%.

Turning to `CC(C)C[C@@H](CN1CCCC1CN1C(=S)NC[C@@H]1Cc1ccc(O)cc1)N1C[C@H](Cc2ccc(O)cc2)N(CC2CCCCCC2)C1=S` (stereo partly specified), the inhibition amounted to 116%.

As to `O=C(Nc1cccnc1)c1sc2cccc(F)c2c1Cl`, the inhibition was 76.8%.

Take `Cc1ccc(S(=O)(=O)/N=C(\CCl)N2CCOCC2)cc1`: the inhibition is 110%.

As for `CC(=O)c1c(O)cc(O)c(C(C)=O)c1O`, the inhibition amounted to 110%.

As for `c1ccc2c(-c3ccc4nncn4c3)cncc2c1`, the inhibition was determined as 92.3%.

Turning to `COc1cc(/C=C2\SC(=O)N(CCNC(=O)c3sc4cc(F)ccc4c3Cl)C2=O)cc(OC)c1OC`, the inhibition amounted to 27.5%.

Consider `CC[C@H](CO)Nc1nc(Nc2cccc(Cl)c2)c2ncn(C(C)C)c2n1`, for which the inhibition came out at 106%.

Regarding `CCC1(O)CC2CN(CCc3c([nH]c4ccccc34)C(C(=O)OC)(c3cc4c(cc3OC)N(C=O)C3C(O)(C(=O)OC)C(OC(C)=O)C5(CC)C=CCN6CCC43C65)C2)C1` (stereo unspecified), the inhibition stood at 107%.

Take `CC1CCCCN1c1ncnc(N)c1[N+](=O)[O-]` (stereo unspecified): the inhibition amounted to 113%.

Take `Cc1nn(-c2ccccc2)c(Cl)c1C(=O)N1CCN(c2ncnc3c2cnn3-c2ccccc2)CC1`: the inhibition worked out at 114%.

`CCn1c2ccccc2c2cc(/C=N/O)ccc21`: the inhibition was determined as 114%.

Consider `NS(=O)(=O)c1ccc(CCNC(=O)c2ccc(C#CC3(O)CCCCC3)cc2)cc1`, for which the inhibition turned out to be 105%.
